# For some assays here: Measured potencies and affinities stand elsewhere.
# Columns and labels:
# Parameters in all cases: scale not given: direction of the effect not stated beside the values
# [1] = target: Protein translocase subunit SecA (Escherichia coli (strain K12)) (UniProt P10408); assay: Assay to Identify E. coli SecA ATPase Inhibitors; type: functional; settings: 30 µM
# [2] = target: T1, Ubiquitin-activating enzyme e1, putative (Leishmania donovani (strain BPK282A1)) (UniProt E9BSI1); assay: Leishmania donovani Ubiquitin Activating Enzyme (LdE1); type: functional; settings: 30 µM
# T1 sequence (whole entry): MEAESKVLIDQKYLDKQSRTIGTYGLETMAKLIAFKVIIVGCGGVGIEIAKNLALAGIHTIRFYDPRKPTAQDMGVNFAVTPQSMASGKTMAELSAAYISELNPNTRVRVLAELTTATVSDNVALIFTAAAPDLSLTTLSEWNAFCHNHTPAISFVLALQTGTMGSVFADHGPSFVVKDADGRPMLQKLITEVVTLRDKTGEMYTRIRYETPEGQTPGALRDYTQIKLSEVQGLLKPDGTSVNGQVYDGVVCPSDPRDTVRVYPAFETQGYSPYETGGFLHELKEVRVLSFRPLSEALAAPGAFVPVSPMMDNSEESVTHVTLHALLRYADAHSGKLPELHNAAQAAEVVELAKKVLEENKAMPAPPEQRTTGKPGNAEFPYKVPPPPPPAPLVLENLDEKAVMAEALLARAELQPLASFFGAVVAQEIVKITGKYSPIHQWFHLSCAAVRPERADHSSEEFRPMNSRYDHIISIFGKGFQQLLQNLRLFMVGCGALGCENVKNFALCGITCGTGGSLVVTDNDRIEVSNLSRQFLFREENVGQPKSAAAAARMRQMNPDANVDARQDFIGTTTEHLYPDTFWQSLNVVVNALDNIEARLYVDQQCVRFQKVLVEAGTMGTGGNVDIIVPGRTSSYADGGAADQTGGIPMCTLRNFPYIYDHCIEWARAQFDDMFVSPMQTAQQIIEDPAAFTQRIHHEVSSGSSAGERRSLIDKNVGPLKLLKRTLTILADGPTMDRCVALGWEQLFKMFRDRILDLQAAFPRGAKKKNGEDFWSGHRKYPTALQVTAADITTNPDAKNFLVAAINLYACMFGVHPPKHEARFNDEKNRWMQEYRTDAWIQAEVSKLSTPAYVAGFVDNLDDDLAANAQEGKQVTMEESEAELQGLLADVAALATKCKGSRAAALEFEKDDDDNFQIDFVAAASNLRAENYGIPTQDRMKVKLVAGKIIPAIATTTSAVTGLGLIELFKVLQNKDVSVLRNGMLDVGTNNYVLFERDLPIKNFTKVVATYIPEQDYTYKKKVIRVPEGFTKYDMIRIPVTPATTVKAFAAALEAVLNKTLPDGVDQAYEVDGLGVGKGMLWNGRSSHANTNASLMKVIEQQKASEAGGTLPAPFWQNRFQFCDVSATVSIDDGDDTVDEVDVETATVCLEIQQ
# [3] = target: AMP-activated protein kinase, AMPK (Homo sapiens) (UniProt P54646+O43741+P54619+Q9UGJ0+Q9Y478+Q13131+Q9UGI9); assay: AMP-dependent Kinase enzyme assay. An in vitro enzyme assay that detects ADP turnover that is directly proportional to AMPK activity. This uses naive AMPK that is activated during the assay with MK-8722; type: functional; settings: 30 µM
# [4] = target: Sialic acid-binding Ig-like lectin 9 (Homo sapiens) (UniProt Q9Y336); assay: Hs-Siglec9 ALPHAscreen SOP 20170721; settings: 10 µM
# Trypanosoma cruzi = assay: Trypanosoma cruzi phosphomannomutase and mannose-1-phosphate guanylyltransferase assay; type: functional; settings: 10 µM
# [5] = target: T2, Arginase-2, mitochondrial (Homo sapiens) (UniProt P78540); assay: in vitro enzyme assay to detect the production of urea directly proportional to the activity of Arginase II; type: functional; settings: 33.3 µM; further: in the data most compounds retested in dose-response had high values
# T2 sequence (whole entry): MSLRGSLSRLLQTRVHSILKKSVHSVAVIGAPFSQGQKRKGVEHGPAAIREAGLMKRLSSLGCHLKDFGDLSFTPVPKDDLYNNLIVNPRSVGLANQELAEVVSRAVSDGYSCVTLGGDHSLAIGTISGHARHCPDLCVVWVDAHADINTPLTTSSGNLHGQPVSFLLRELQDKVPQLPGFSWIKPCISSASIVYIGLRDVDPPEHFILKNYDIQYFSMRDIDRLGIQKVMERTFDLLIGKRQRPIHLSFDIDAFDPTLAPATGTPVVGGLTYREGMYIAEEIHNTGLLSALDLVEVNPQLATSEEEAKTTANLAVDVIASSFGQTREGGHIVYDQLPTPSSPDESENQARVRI
# [6] = target: T3, Proteasome subunit beta (Trypanosoma cruzi) (UniProt O96673); assay: Trypanosoma cruzi proteasome chymotrypsin-like activity (TcProtChymo) assay.; further: in the data most compounds retested in dose-response had high values; type: functional; settings: 9.37 µM
# T3 sequence (whole entry): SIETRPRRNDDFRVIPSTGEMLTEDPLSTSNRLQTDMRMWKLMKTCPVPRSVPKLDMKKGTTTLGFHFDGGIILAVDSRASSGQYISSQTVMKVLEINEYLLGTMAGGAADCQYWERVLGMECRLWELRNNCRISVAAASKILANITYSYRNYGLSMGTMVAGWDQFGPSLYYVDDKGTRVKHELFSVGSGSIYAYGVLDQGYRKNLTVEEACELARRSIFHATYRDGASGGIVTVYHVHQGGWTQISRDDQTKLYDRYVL
# Homo sapiens = organism: Homo sapiens; assay: To identify inhibition of the IFN signalling (Jak-Stat) pathway via expression of an eGFP reporter gene under the control of an IFN-stimulated response element (ISRE) containing MxA promoter.; type: functional; settings: 30 µM
# [7] = target: T4, Tyrosyl-tRNA synthetase, putative (Trypanosoma cruzi (strain CL Brener)) (UniProt Q4DSP6); assay: Trypanosoma cruzi tyrosyl tRNA synthetase (TcYRS) _High Tyrosine SOP; type: functional; settings: 30 µM; further: in the data most compounds retested in dose-response had high values
# T4 sequence (whole entry): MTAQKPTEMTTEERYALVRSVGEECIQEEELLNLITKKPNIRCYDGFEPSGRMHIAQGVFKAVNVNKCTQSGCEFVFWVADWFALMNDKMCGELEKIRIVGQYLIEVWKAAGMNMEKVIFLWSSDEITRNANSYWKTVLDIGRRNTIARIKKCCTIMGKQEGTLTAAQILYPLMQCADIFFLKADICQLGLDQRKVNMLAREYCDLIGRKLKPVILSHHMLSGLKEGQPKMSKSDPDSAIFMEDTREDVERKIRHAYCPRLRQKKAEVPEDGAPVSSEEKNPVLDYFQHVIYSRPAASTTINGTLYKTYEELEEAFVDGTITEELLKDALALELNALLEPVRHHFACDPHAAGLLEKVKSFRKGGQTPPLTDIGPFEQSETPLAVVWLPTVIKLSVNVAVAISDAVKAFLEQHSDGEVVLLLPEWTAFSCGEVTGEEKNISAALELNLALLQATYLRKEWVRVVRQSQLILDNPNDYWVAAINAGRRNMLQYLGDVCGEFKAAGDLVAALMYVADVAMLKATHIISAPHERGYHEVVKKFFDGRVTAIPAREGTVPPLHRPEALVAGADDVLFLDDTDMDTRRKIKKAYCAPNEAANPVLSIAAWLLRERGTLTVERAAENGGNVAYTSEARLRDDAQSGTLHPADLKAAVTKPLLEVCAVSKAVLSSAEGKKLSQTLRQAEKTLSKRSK
# [8] = target: T4, Tyrosyl-tRNA synthetase, putative (Trypanosoma cruzi (strain CL Brener)); assay: Trypanosoma cruzi tyrosyl tRNA synthetase (TcYRS) SOP; type: functional; settings: 30 µM
# [9] = target: Chromo domain-containing protein 1 (Saccharomyces cerevisiae (strain ATCC 204508 / S288c) (Baker's yeast)) (UniProt P32657); assay: ScCHD-1 Enzyme Inhibition Assay; type: functional; settings: 30 µM; further: in the data most compounds retested in dose-response had high values
# Chromo domain-containing protein 1 (Saccharomyces cerevisiae (strain ATCC 204508 / S288c) (Baker's yeast)), sequence (P32657 whole entry, the tested form may be a part): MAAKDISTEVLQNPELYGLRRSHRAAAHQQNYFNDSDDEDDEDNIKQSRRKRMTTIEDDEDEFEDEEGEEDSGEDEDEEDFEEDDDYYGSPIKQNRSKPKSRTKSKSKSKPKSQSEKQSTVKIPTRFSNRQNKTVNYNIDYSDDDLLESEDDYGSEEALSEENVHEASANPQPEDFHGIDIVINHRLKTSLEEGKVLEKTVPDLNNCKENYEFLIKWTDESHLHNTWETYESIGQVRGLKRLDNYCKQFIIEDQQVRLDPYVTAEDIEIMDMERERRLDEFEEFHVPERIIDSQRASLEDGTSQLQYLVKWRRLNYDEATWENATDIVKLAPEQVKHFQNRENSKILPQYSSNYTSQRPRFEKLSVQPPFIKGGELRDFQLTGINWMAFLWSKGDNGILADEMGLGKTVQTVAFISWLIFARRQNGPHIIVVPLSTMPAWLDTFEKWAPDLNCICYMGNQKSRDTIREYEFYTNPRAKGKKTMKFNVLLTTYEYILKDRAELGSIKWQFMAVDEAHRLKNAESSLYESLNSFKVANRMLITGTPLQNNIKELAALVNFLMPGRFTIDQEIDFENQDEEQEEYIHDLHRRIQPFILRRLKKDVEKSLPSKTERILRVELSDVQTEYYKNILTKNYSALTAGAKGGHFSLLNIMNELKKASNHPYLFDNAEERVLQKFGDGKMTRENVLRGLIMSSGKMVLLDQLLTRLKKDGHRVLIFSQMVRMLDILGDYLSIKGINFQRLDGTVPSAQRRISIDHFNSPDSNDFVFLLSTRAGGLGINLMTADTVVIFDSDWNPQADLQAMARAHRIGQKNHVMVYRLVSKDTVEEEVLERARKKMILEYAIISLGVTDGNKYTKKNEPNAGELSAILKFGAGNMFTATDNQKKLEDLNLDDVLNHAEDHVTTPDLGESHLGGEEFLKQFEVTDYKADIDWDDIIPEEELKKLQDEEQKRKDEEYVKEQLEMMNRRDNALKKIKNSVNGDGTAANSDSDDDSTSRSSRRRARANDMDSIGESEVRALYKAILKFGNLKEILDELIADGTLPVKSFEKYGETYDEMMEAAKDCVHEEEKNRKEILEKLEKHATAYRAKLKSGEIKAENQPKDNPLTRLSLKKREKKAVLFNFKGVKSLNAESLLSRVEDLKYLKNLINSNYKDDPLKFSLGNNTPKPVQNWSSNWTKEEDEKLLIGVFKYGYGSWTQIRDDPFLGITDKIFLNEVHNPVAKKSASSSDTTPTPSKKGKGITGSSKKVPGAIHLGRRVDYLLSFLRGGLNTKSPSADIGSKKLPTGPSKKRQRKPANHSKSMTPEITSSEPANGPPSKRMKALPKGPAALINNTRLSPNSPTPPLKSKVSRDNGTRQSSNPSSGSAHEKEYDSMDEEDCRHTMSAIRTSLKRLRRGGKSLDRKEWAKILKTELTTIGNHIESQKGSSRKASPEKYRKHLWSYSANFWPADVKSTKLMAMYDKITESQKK
# Protein translocase subunit SecA (Escherichia coli (strain K12)), sequence (P10408 whole entry): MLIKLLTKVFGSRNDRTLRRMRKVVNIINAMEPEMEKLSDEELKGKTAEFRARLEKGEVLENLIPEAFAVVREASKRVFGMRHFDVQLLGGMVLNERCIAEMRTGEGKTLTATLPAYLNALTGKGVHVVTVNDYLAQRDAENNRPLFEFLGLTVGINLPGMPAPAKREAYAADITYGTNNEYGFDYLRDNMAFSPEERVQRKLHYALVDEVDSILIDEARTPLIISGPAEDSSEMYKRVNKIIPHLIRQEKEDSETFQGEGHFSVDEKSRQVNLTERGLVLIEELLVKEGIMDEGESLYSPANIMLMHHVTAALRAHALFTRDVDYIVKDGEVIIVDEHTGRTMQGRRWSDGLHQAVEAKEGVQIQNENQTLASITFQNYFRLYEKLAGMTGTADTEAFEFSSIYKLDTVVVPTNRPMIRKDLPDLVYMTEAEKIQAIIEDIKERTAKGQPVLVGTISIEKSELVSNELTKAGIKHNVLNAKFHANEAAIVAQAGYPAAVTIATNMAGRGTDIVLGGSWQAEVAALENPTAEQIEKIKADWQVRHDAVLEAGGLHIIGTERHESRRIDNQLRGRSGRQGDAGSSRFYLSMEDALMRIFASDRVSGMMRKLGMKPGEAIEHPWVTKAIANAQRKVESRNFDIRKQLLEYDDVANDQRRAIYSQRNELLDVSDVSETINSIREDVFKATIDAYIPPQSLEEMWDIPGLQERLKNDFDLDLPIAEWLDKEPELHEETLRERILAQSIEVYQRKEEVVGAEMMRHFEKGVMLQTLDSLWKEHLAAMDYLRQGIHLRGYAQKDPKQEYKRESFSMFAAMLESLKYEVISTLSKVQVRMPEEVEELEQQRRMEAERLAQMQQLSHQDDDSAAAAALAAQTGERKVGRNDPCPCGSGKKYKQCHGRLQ
# Sialic acid-binding Ig-like lectin 9 (Homo sapiens), sequence (Q9Y336 whole entry): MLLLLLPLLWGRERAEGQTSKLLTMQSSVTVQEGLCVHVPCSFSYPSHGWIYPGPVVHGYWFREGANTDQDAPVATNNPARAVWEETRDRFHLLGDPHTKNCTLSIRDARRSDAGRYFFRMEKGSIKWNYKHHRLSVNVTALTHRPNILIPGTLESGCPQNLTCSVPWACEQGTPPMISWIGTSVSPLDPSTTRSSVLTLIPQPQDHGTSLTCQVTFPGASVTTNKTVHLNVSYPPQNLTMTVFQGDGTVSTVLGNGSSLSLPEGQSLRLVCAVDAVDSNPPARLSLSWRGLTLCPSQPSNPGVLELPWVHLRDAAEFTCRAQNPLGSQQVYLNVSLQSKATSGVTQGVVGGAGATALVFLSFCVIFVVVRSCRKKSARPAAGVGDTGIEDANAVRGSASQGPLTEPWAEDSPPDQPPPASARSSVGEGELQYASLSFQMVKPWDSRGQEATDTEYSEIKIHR
SMILES,Percent Effect [1],Percent Effect [2],Percent Effect [3],Percent Effect [4],Percent Effect (Trypanosoma cruzi),Percent Effect [5],Percent Effect [6],Percent Effect (Homo sapiens),Percent Effect [7],Percent Effect [8],Percent Effect [9]
Cc1cc(C)n(CC2CCCN2C(=O)CCCNc2ncccn2)n1 (configuration not stated),-3.06%,5.26%,1.29%,7.88%,3.01%,1.15%,5.68%,-8.34%,6.37%,9.76%,-0.0349%
Cc1cc(C)n(C2CN(CC(=O)NC3CCOCC3)C2)n1,-6.74%,6.33%,6.98%,1.96%,-1.33%,-1.94%,9.26%,10.4%,8.33%,15.2%,-15%
CC(=O)N1CCCN(C(=O)c2csc(-c3ccc(C)cc3C)n2)CC1,-4.67%,18.9%,-3.68%,14.8%,7.15%,-7.58%,5.39%,30%,5.94%,23.2%,-6.02%
Cc1ccc(N2CCCC(NCc3ccc(C)o3)C2)nn1 (configuration not stated),-0.735%,6.33%,1.51%,-2.46%,4%,-1.5%,28.8%,-8.15%,5.21%,10.1%,-15.2%
COCC1c2nnn(CC3CC3)c2CCN1C(=O)Cc1cccs1 (configuration not stated),1.82%,2.7%,-8.03%,6.62%,4.59%,13.7%,17.2%,7.37%,4.3%,-58%,-3.81%
COc1cc(C(=O)N(Cc2ccco2)C2CC2)cc2c1OCCO2,-0.29%,-2.63%,8.94%,6.17%,-1.46%,-5.92%,6.81%,6.99%,2.13%,2.6%,0.909%
CN1CC2(COCCN(C(=O)c3ccco3)C2)OCC1=O (configuration not stated),-5.81%,2.67%,-0.919%,-3.45%,-5.99%,-55.4%,0.513%,-7.28%,-3.12%,-2.5%,-2.77%
Cc1nc(Nc2ncccn2)cc(C2CCCN2CC(C)C)n1 (configuration not stated),-6.07%,5.33%,4.6%,-0.413%,-1.38%,-2.56%,-1.5%,0.824%,2.13%,6.41%,-1.78%
O=C1N(Cc2cccc(F)c2F)CCCC1(O)CNC1CCCC1 (configuration not stated),-6.14%,16%,-3.79%,22.4%,5.55%,7.29%,4.36%,4.41%,3.83%,6.17%,97.3%
CN(C(=O)C1CCCCC1)[C@@H]1CCC[C@@H](N2CCOCC2)[C@@H]1O,-3.72%,4.05%,0.0373%,6.37%,1.78%,-2.09%,6.86%,8.21%,1.07%,3.9%,74.8%
CCc1n[nH]c(C2CN(C(=O)c3cnc(C)s3)CCO2)n1 (configuration not stated),-5.53%,12.7%,-5.15%,12.5%,5%,-1.9%,-3.03%,-0.688%,3.45%,8.86%,-5.66%
CN1Cc2c(C(=O)Nc3cccnc3)ncn2-c2ccccc2S1(=O)=O,-1.38%,-5.48%,-2.46%,4.18%,0%,-4.39%,7.79%,-3.68%,0%,6.17%,0.964%
CNC(=O)C1Cn2ccnc2C2(CCN(CCF)CC2)O1 (configuration not stated),-1.42%,5.2%,2.6%,-5.27%,-8.97%,0.645%,13.1%,15.2%,3.17%,3.85%,-5.68%
O[C@H]1[C@H](n2cc(-c3cccnc3)nn2)c2ccccc2C12CCNCC2,-1.28%,4.17%,-0.513%,14.2%,2.82%,12.4%,3.86%,-3.37%,3.16%,10.3%,-3.88%
COC(=O)C(c1cc(F)ccc1F)N(C)C(=O)c1csnn1 (configuration not stated),1.09%,16.5%,3.37%,-5.43%,-5.64%,-1.5%,14.4%,21.4%,6.25%,12.7%,-27.1%
Cc1cnc2c(S(=O)(=O)NCC3CCN(C4CC4)C3)cccc2c1 (configuration not stated),-4.76%,-2.63%,-3.93%,-5.34%,5.32%,-3.6%,-7.53%,-27.5%,11.3%,6.17%,6.25%
O=C(NCCN1CCOCC1)NCc1ncc(-c2ccccc2)o1,-2.93%,2.67%,-6.01%,8.92%,7.3%,0%,16.6%,19.1%,7.1%,13.6%,-0.412%
CCCc1nc(C)cc(N2CCC3(CCC(=O)N(CCOC)C3)CC2)n1,-4.76%,10.8%,-6.4%,-1.18%,-0.489%,-0.744%,10.9%,-7.21%,4.3%,13.6%,-3.56%
O=C(NCCC(=O)N1CCCC1)c1nn(-c2ccccc2F)cc1O,-10.5%,10.8%,-8.26%,24.5%,8.82%,-0.554%,8.08%,17.9%,5.94%,15.8%,-11.4%
CCC(O)CNC(=O)C1(N(C)Cc2ccccc2)Cc2ccccc2C1 (configuration not stated),-4.2%,2.67%,3.26%,-1.75%,-2.63%,3.12%,8.72%,-26.6%,1.64%,8.64%,-5.97%
O=C(CCc1cc2n(n1)CCCN(Cc1ccccc1F)C2)NC1CC1,-3.75%,1.39%,1.32%,0.0735%,6.71%,-2.21%,10.2%,-26.8%,2.1%,5.13%,-4.12%
Cn1ccnc1CN1CCC2(COCCN(Cc3ccsc3)C2)C1 (configuration not stated),-3.36%,13%,-5.28%,12.1%,6%,-11%,12.2%,-9.92%,9.68%,21%,-6.67%
